Hits are enriched below; roughly 2% of the tested compounds scored in any of these assays.
ABCB6 inh 2 – inhibitors of human ABC transporter ABCB6. fluorescence ratio to DMSO, % at 10 µM. K562-ABCB6 porphyrin accumulation, flow cytometry, 1 h; stronger effect = lower value. Q9NP58. hit rate 0.19% among 360,000;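 active means fluorescence ratio to DMSO below 75%, the collection mean minus 3 SD; inconclusive means too few cells collected in the well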;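 further: signal is porphyrin accumulated inside mitochondria; 100% equals median channel fluorescence of DMSO control wells; lower ratio means ABCB6 inhibition with less porphyrin fluorescence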
NR1D1 modulator – modulators of human Rev-erb alpha DNA binding. AID 1259318. P20393. Rev-erbα–FITC-DNA binding, fluorescence polarization, 90 min. hit rate 0.79% among 370,000. activity, % at 10 µM;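 active means activity above about 14%, limit read from the data; passing the limit was not always enough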;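 further: 0% = DMSO wells with 35 nM protein and 100% = DMSO wells with 750 nM protein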
PG9 Ab binder – small molecules binding HIV-1 gp120 antibody PG9 | TR-FRET gp120-PG9 antibody binding | inhibition, % at 6.7 µM | AID 624416 | hit rate 0.43% among 360,000; in the data active means inhibition above about 8.5%
Exocytosis inh – lytic granule exocytosis inhibition; hit rate 0.66% among 360,000; TALL-104 LAMP-1 surface exposure, flow cytometry; cells stimulated with thapsigargin and PMA; inhibition, % at 10 µM; AID 651702;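 active means inhibition above about 55%, limit read from the data; inconclusive means no clear call, values can overlap the other calls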
VLA-4 inh – inhibition in a human VLA-4 binding assay; P13612; VLA-4 expressing cells, ligand binding flow cytometry; AID 2557; hit rate 0.2% among 330,000; inhibition, % (about 7 µM as worked out from the volumes in the protocol); in the data active means inhibition above about 50%
Target sequence (P13612 whole entry, looked up): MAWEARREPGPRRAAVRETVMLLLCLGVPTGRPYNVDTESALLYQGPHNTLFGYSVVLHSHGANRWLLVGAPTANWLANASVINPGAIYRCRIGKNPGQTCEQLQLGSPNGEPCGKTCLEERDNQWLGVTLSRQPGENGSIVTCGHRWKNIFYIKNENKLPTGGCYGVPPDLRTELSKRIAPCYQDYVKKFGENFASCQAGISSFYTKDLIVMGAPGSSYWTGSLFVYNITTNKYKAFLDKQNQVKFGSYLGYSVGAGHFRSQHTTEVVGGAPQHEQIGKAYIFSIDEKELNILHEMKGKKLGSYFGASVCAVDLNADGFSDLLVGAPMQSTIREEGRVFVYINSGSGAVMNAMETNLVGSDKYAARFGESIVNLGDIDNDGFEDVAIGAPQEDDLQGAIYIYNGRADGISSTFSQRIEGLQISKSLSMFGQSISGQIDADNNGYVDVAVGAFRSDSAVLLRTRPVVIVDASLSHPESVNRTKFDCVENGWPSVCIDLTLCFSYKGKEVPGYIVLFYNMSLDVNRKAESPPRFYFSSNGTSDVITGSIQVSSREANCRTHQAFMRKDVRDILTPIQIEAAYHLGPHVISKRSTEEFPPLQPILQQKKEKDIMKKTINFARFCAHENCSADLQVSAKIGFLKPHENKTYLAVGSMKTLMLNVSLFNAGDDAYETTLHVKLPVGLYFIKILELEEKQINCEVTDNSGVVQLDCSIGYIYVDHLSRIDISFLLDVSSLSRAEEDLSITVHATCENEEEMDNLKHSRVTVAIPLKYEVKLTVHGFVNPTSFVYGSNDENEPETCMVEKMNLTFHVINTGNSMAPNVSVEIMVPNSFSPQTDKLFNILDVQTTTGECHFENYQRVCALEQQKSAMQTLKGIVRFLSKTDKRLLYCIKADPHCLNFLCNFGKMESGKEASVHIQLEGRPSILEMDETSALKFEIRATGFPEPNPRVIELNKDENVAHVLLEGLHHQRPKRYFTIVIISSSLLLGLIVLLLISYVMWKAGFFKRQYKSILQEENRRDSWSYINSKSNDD
VLA-4 mod pick – human VLA-4 allosteric modulation in cherry picked compounds; U937 cells, HUTS-21 LIBS mAb binding, flow cytometry; LDV ligand present at threefold Kd; hit rate 2% among 1,300; shares compounds with VLA-4 inh; inhibition, % at 6.7 µM; in the data active means inhibition above about 40%;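 further: 0% = ligand without compound and 100% = no ligand background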
* marks the source's active call; other numbers are inactive results; i = inactive; ? = inconclusive; / = no result shown.

SMILES | ABCB6 inh 2 | NR1D1 modulator | PG9 Ab binder | Exocytosis inh | VLA-4 inh | VLA-4 mod pick
CC(C)[C@H]1/C(=C/C2CC2)N2C(=O)C[C@H](c3cccc(C(F)(F)F)c3)N=C2N1Cc1ccc2c(c1)OCO2 | / | 1 | / | / | / | /
Cc1cc(-c2nnc(SCC(=O)Nc3cccc4ccccc34)n2N)n[nH]1 | / | -1 | / | / | / | /
CNc1nc(OCCNC(=O)Nc2ccccc2)nc(N2CCOCC2)n1 | 97 | -1 | 0 | 9 | 59* | 1
CCN(C[C@H]1N[C@@](Cc2ccccc2)(C(=O)OC)[C@H]2C(=O)N(Cc3ccccc3)C(=O)[C@@H]12)S(=O)(=O)c1ccc(C(C)(C)C)cc1 | 90 | -12 | 1 | -3 | -15 | 15
O=C(O)CCC(=O)Nc1ccc(S(=O)(=O)Nc2nccs2)cc1 | 104 | 2 | 0 | -2 | 56* | -3
Cc1ccc(Cc2c(-c3ccco3)nc3c(C)cc(Br)cn23)cc1 | 99 | -12 | 1 | 36 | / | /
Cc1ccc(NS(=O)(=O)c2ccc3c(c2)CC(=O)N3)cc1F | 97 | 3 | -3 | -2 | 41 | 3
Cc1nc2ccc(S(=O)(=O)NCC(=O)N(C)Cc3ccc(F)cc3)cc2s1 | / | -10 | / | / | / | /
COc1ccccc1NC(=O)c1cc2c(CO)cnc(C)c2oc1=Nc1ccccc1 | 91 | -2 | 2 | 81* | -1 | /
O=C(c1cc2nc(-c3ccc(Cl)cc3)cc(C(F)(F)F)n2n1)N1CCOCC1 | 99 | -1 | -4 | -2 | 43 | 5
O=C(Cn1c(=O)oc2ccccc21)Nc1ccc(Cl)cc1Cl | 98 | -1 | -3 | -8 | -9 | -9
CN1/C(=C\C(=S)NC(=O)c2ccccc2Cl)C(C)(C)c2ccccc21 | 588 | 7 | 0 | -2 | i | /
CC(=O)N1CCN(c2ccc(N3CCN(Cc4ccccc4)[C@@H](C)C3)c(C)c2)[C@@H](C)C1 | / | 8 | 1 | / | / | /
COc1ccc2c(-c3ccc(OCCN4CCOCC4)cc3)c(-c3ccccc3OC)sc2c1 | 100 | / | / | 2 | / | 1
CCOC(=O)N1CCN(C(=O)c2cccc(NC3=NC4CS(=O)(=O)CC4S3)c2)CC1 (stereo not drawn) | 90 | -5 | 0 | 1 | 10 | 7
O=c1ccc2cc(S(=O)(=O)N3CCN(c4ccccc4F)CC3)ccc2[nH]1 | 91 | -2 | 0 | -2 | 8 | /
CN(C)CCCn1c(=S)[nH]c2ccccc2c1=O | 105 | -3 | -1 | 0 | 2 | /
CCOC(=O)N1CCN(c2nc(C)c3c(n2)CC(C)CC3=O)CC1 (stereo not drawn) | 103 | 1 | -3 | 0 | 53* | 12
CCOC(=O)c1c(C)[nH]c(C(=O)COC(=O)c2ccccn2)c1C | 96 | -2 | 1 | 0 | -10 | -5
COc1ccc(C2(C)NC(=O)N(CC(=O)Nc3ccc(-c4nc5ccc(C)cc5s4)cc3)C2=O)cc1 (stereo not drawn) | 96 | -7 | -2 | 1 | -43 | /
CC[C@]12c3[nH]c4ccccc4c3CCN1C(=O)C(CC(=O)NCc1ccco1)C[C@@H]2C(=O)N1CCN(C(=O)C2CC2)CC1 (stereo partly drawn) | 95 | -6 | 1 | 1 | 58* | -3
CCOC(=O)c1c(C)nc2sc3c(=O)n(-c4ccc(C(C)=O)cc4)cnc3c2c1-c1ccc(Cl)cc1 | 97 | 18 | -1 | 2 | 10 | /
CC(=O)N1C(=O)c2cccc3cccc(c23)C(=O)N1C(C)=O | / | / | / | / | -2 | /
Cc1ccc2nc(-c3ccc(NC(=O)CN4C(=O)c5ccccc5C4=O)cc3)sc2c1 | 104 | 10 | 0 | -1 | 7 | /
O=C(c1ccccc1-n1cccc1)N1N=C(C(F)F)CC1(O)C(F)F (stereo not drawn) | 101 | -5 | 0 | ? | -8 | /
SMILES | ABCB6 inh 2 | NR1D1 modulator | PG9 Ab binder | Exocytosis inh | VLA-4 inh | VLA-4 mod pick
CCN(C[C@H]1N[C@@](Cc2ccccc2)(C(=O)OC)[C@H]2C(=O)N(Cc3ccccc3)C(=O)[C@@H]12)C(=O)C1CCCCC1 | 102 | -1 | 1 | 4 | 9 | -4
Cc1cccc(NC(=O)CCc2nc3sc4c(c3c(=O)[nH]2)CCCC4)n1 | 99 | -9 | 1 | 7 | 3 | /
CCCCC[C@@H]1C=C(C(=O)O)[C@H](c2ccc(Cl)cc2)N1S(=O)(=O)c1ccc(C)cc1 | 99 | 1 | -1 | 1 | 16 | 1
COc1cc2c(cc1OC)C1=C(C#N)CCC(=NC(=O)c3ccco3)N1CC2 | 103 | -10 | -4 | -3 | -5 | /
CNC(=O)C1(c2ccccc2)CCCCC1 | 97 | 1 | -2 | -4 | / | /
COc1ccc(S(=O)(=O)Nc2c(F)cccc2F)cc1 | 98 | 5 | -5 | 0 | 23 | 1

Source: PubChem (several laboratories)
